Screening results from PubChem.
A selection: hits, their analogues and other compounds. The true share with any hit is near 10%.
GPT2 inhibitor: Primary qHTS assay for inhibitors of Glutamate pyruvate transaminase 2 (GPT2) | Potency, µM (series often up to 57.7 µM), usual class: inhibitors | 100,000 tested, 0.25% active | AID 1671188, 2021 | Recombinant GPT2, coupled pyruvate oxidase/HRP Amplex Red fluorescence; also: nearly all actives have a fitted effect of over 60% in size
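GPT2 10ng/uL, a-KG 250uM, L-Ala 2mM, HEPES pH7.5 + 0.0001% Tween; 30 min RT. Then Amplex mix (PO/HRP/ThPP), 30 min RT dark, fluorescence. AOA 50uM used as positive control.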
HEK cytotox: Cytotoxic Profiling in HEK 293 Cell Line of Diverse Libraries Using Quantitative High-Throughput Screening. HEK 293 viability, ATP luminescence (CellTiter-Glo), 48-72 h. Potency, µM (series often up to 115 µM), hits mostly inhibitors. 94,000 tested, 6.6% active; also: nearly all actives have a fitted effect of over 60% in size
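ATP-coupled CellTiter-Glo luminescence served as viability read-out, recorded 10 min after reagent addition at room temperature. HEK 293 cells, 250 cells/well, had been incubated with pintool-transferred compound for 48 or 72 hr at 37 degree Celsius.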
FLuc inh: Firefly luciferase inhibition profiling of diverse chemical library using quantitative high-throughput screening; 76,000 tested, 2.5% active; Potency, µM (doses to about 115 µM), most hits filed as inhibitors; Luciferin 4-monooxygenase (Photinus pyralis), P08659; AID 1347043, 2019; purified P. pyralis luciferase, luminescence, biochemical; also: nearly all actives have a fitted effect of over 65% in size
Target sequence (P08659 whole entry, looked up): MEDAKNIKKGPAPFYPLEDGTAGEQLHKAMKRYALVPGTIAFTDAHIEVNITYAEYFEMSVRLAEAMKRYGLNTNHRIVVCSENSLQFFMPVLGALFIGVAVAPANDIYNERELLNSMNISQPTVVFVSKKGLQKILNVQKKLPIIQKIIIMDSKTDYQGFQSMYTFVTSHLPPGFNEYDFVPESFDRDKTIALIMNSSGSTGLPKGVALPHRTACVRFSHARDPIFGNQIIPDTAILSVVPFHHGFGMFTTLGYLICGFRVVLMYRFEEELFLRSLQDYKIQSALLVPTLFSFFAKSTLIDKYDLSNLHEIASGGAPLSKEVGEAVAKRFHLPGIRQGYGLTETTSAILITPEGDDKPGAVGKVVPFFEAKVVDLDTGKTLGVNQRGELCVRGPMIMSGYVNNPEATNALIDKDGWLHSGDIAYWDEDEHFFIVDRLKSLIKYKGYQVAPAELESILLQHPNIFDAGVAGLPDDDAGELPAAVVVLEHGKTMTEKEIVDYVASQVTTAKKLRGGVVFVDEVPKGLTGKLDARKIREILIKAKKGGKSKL
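Purified 10nM P. pyralis luciferase with 10uM D-luciferin and 10uM ATP in 50mM Tris acetate pH 7.5, 10mM Mg acetate, 0.01% Tween-20, 0.05% BSA. qHTS titration; luminescence read by CCD imager.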
3T3 cytotox: Cytotoxic Profiling in NIH 3T3 Cell Line of Diverse Libraries Using Quantitative High-Throughput Screening; NIH 3T3 viability, CellTiter-Glo ATP luminescence, 48-72 h; Potency, µM (doses to about 96.7 µM), actives largely listed as inhibitors; 94,000 tested, 4.3% active; AID 1345082, 2018; also: nearly all actives have a fitted effect of over 55% in size
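Cytotoxicity is measured as loss of cellular ATP: NIH 3T3 cells (400/well) are exposed to compound for 48 or 72 hr at 37 °C, then CellTiter-Glo luminescence is imaged after 10 min at room temperature.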
NPR1 antag: Natriuretic polypeptide receptor (hNpr1) antagonism - Primary qHTS; Atrial natriuretic peptide receptor 1 (Homo sapiens), P16066; HEK293 hNpr1 GloSensor cGMP, ANP-stimulated luminescence; Potency, µM (doses to about 46.3 µM), usual class: inhibitors; 76,000 tested, 1.6% active; AID 1347048, 2019; calls by dose curve; also: nearly all actives have a fitted effect of over 60% in size
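HEK293 cells stably expressing human Npr1 and cGMP GloSensor pGS-40F, loaded 2 h with 2% GloSensor reagent, given compound 30 min at room temperature. Luminescence read before and 20 min after 0.1 nM hNppA.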
Numbers stand for hits; i = inactive; ? = inconclusive; nt = no result shown. Unless noted, calls follow the shape of the dose curve; as a rule, active = well fitted curve in the direction sought with a large enough effect; inconclusive = small, poorly fitted or top-dose-only effect, or another doubt; inactive = no such curve, though single readings can be large; an effect the other way counts as inactive or inconclusive.

SMILES | GPT2 inhibitor | HEK cytotox | FLuc inh | 3T3 cytotox | NPR1 antag
Cc1ccc(C(=O)N2CCCC(n3cc(-c4nc(-c5ccccc5)no4)nn3)C2)s1 (centres undefined) | i | ? | ? | ? | 10µM
CCc1[nH]c2ccc(CNC(=O)c3coc(CN4CCOCC4)c3)cc2c1C | i | i | 32µM | i | i
O=c1[nH]c(N2CCOCC2)nc2c1CCN(Cc1ccccc1C(F)(F)F)CC2 | i | ? | i | i | i
C1=C(c2nc(-c3ccncc3)cc3c2ccn3Cc2cccnc2)CCOC1 | i | ? | i | 22µM | i
COc1cccc(-c2ccc(C(=O)NCCN[S+](=O)([O-])c3ccccc3)cc2)c1 | nt | 45µM | nt | ? | nt
COc1ccccc1-c1cnc(Nc2cc(F)cc(N3CCOCC3)c2)c2c1CCO2 | i | ? | i | ? | i
COc1ccccc1-c1cn2c(n1)CO[C@@H](CNC(=O)c1ccc(Cl)cc1)C2 | i | 100µM | i | ? | i
CN1CC2(CCN(C(=O)CC3CCCC3)CC2)CC1C(=O)N1CCOCC1 (centres undefined) | i | i | nt | i | nt
Oc1ccc(-c2nc(C3CC3)nc3c2CN(Cc2ccc(C(F)(F)F)cc2)CC3)cc1 | i | 89.1µM | i | ? | i
Cc1ccsc1C(=O)Nc1ccc(-c2nnc3n2CCCC3)cc1 | i | i | 35µM | ? | i
COc1ccc(CCC(=O)N2CCC(Oc3ccc(-c4noc(C)n4)cc3)C2)cc1 (centres undefined) | i | ? | 40µM | i | i
Clc1ccccc1C1(c2ccnc(CC3CC3)n2)CCNCC1 | i | ? | i | 79.4µM | i
CC(=O)N1CCC(C2CCN(C(=O)CN3CCOCC3)C2)CC1 (centres undefined) | i | i | nt | i | nt
COc1cccc(CN2CCC(F)(C(=O)N3CCCC3)CC2)c1OC | i | ? | nt | ? | nt
C#CCNC(=O)[C@@H]1Cc2cn(CC3CC3)c3cccc(c23)[C@H](CC(C)C)N1 | i | 71µM | i | 45µM | i
O=C(CCC(F)(F)F)N1CCC(CCC(=O)N2CCC(Cc3ccccc3)CC2)CC1 | ? | ? | i | ? | ?
O=c1cc(-c2ccncc2)oc2c(-c3ccccc3O)nccc12 | i | ? | i | i | i
Cc1cn2nc(C(=O)NCc3ccc(Cl)cc3)cc2c(N(C)Cc2ccccc2)n1 | i | ? | i | ? | i
Cc1cc(C(=O)NCCc2noc(-c3cccnc3)n2)nn1C | i | i | i | i | i
CNC(=O)[C@@H]1C[C@@H](n2cc(CNC(=O)Nc3ccc(Cl)cc3C)nn2)CN1 | i | 35µM | i | i | i
Cc1ccc(C2Cn3nnc(-c4nc(-c5cccnc5)no4)c3CO2)c(C)c1 (centres undefined) | i | ? | i | 15.8µM | i
O=C(NCCc1ccccc1F)C1CCN(c2nccc(Nc3ccccc3F)n2)CC1 | i | 32µM | nt | ? | nt
COCc1ccc2c(c1)c(OC(C)(C)C(=O)N1CCOCC1)nn2Cc1cccc(OC)c1 | i | i | i | 3.98µM | i
OCC1CN(Cc2ccccc2)CC12CCN(Cc1ccccn1)CC2 (centres undefined) | i | ? | i | ? | i
CN1CCCC1c1nc(C2CN(C(=O)CCCc3c[nH]c4ccccc34)C2)no1 (centres undefined) | i | ? | i | i | i
O=C1[C@@H]2C[C@@H](CN2Cc2ccc(F)cc2)Oc2ccccc2N1CC1CC1 | i | ? | i | ? | i
CC(C)(Oc1nn(Cc2cccc(Cl)c2)c2ccccc12)C(=O)NCCCn1ccnc1 | i | 50µM | i | 32µM | ?
O=C(NCC(F)F)c1nc2cccnc2n(Cc2ccccc2)c1=O | i | ? | nt | ? | nt
COc1ccc(C(=O)NC2CCN(c3nccc(Nc4ccc(C)cc4)n3)CC2)cc1 | i | 35.5µM | nt | ? | nt
Cc1noc(C)c1-c1cn(C)c(=O)n2cc(COc3ccc(Cl)cc3)nc12 | i | ? | i | ? | i
